Assay results as given in PubChem BioAssay (EPA / NIEHS).
Values joined by “and” are separate entries in the source; they are usually repeats but may differ in a detail not shown here. Equal values may be shown once. Inconclusive results are not listed. Active and inactive are the calls of the source. How the source made its calls, unless noted: active means hit-call score of the fitted dose curve at least 0.9, where 1 is the maximum; inactive means score below 0.9.

Assays:
DIO1 (gene 1733) = assay: CCTE_GLTED_hDIO1: CCTE's human Deiodinase 1 (DIO1) Inhibition Assay, Great Lakes Toxicology and Ecology Division (GLTED) Lab (AID 2283987; active means hit-call score of the fitted dose curve at least 0.9, where 1 is the maximum;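 further: isolated human DIO1 enzyme in a cell-free setup rather than cells; enzyme activity read as free iodide liberated from substrate via Sandell-Kolthoff colorimetry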)
Summary of the method: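 Cell-free human DIO1 enzyme was incubated with test chemical for 3 h, and iodide released from substrate was measured by Sandell-Kolthoff absorbance. Loss of signal versus DMSO baseline indicated inhibition; plates were run in triplicate.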

DIO2 (gene 1734) = assay: CCTE_GLTED_hDIO2: CCTE's human Deiodinase 2 (DIO2) Inhibition Assay, Great Lakes Toxicology and Ecology Division (GLTED) Lab (AID 2284050; active means hit-call score of the fitted dose curve at least 0.9, where 1 is the maximum)
Summary of the method: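 In this cell-free test, chemicals are exposed to human deiodinase type 2 for 3 hours. Released iodide is determined spectrophotometrically via the Sandell-Kolthoff method, and signal loss relative to DMSO is fitted.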

DIO3 (gene 1735) = assay: CCTE_GLTED_hDIO3: CCTE's human Deiodinase 3 (DIO3) Inhibition Assay, Great Lakes Toxicology and Ecology Division (GLTED) Lab (AID 2284055; active means hit-call score of the fitted dose curve at least 0.9, where 1 is the maximum;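 further: potency is for inhibition seen as loss of released iodide signal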)
Summary of the method: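 Enzyme activity is tracked as iodide release from substrate by recombinant human DIO3 over 3 h with chemical present. A second Sandell-Kolthoff step converts iodide to an absorbance signal, fitted relative to DMSO.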

[1] = read-out: Monokine induced gamma interferon (MIG), CXCL9 (gene 4283); assay: BSK_KF3CT_MIG: BioMAP Diversity Plus: KF3CT Assay for Monokine induced gamma interferon (MIG) Biomarker Activity (AID 2284248); conditions: primary human keratinocytes with fibroblasts
Summary of the method: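 Human keratinocyte plus foreskin fibroblast primary co-culture dosed with test chemical for 24 h; MIG level measured by ELISA and fitted in the positive direction against DMSO as baseline.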

[2] = read-out: Interferon-inducible T-cell alpha chemoattractant (ITAC), CXCL11 (gene 6373); assay: BSK_hDFCGF_ITAC: BioMAP Diversity Plus: hDFCGF Assay for Interferon-inducible T-cell alpha chemoattractant (ITAC) Biomarker Activity (AID 2284251); conditions: primary human foreskin fibroblasts
Summary of the method: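 Fibroblasts (human foreskin, primary) are treated with chemical, cultured 24 h, then assayed for I-TAC by ELISA. Overt toxicity is checked in parallel cultures by sulforhodamine B staining of total protein at the same time point.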

[3] = read-out: Plasminogen activator inhibitor-1 (PAI1), SERPINE1 (gene 5054); assay: BSK_KF3CT_PAI1: BioMAP Diversity Plus: KF3CT Assay for Plasminogen activator inhibitor-1 (PAI1) Biomarker Activity (AID 2284252); conditions: primary human keratinocytes with fibroblasts
Summary of the method: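 Signal is PAI-1 detected by ELISA in a human skin-derived keratinocyte/fibroblast co-culture, 24 h after dosing; DMSO served as negative control and baseline.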

[4] = read-out: Intercellular Adhesion Molecule 1 (ICAM1), ICAM1 (gene 3383); assay: BSK_BE3C_ICAM1: BioMAP Diversity Plus: BE3C Assay for Intercellular Adhesion Molecule 1 (ICAM1) Biomarker Activity (AID 2284278); conditions: primary human bronchial epithelial cells
Summary of the method: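 Measured by ELISA: ICAM-1 expressed by primary human bronchial epithelial cells 24 h after compound treatment, with upward-direction fitting versus DMSO vehicle.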

[5] = read-out: Interferon-inducible T-cell alpha chemoattractant (ITAC), CXCL11 (gene 6373); assay: BSK_BE3C_ITAC: BioMAP Diversity Plus: BE3C Assay for Interferon-inducible T-cell alpha chemoattractant (ITAC) Biomarker Activity (AID 2284279); conditions: primary human bronchial epithelial cells
Summary of the method: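 The assay measures I-TAC levels by ELISA in human primary bronchial epithelial cell cultures 24 hours after chemical treatment. Values reflect signal increase over the DMSO baseline.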

[6] = read-out: Interleukin-8 (IL8), CXCL8 (gene 3576); assay: BSK_BE3C_IL8: BioMAP Diversity Plus: BE3C Assay for Interleukin-8 (IL8) Biomarker Activity (AID 2284280); conditions: primary human bronchial epithelial cells
Summary of the method: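 IL-8 signal gain, normalised to DMSO vehicle, was scored after a 24 h chemical exposure of primary human bronchial epithelial cells, with detection by ELISA.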

[7] = read-out: Epidermal growth factor receptor (EGFR), EGFR (gene 1956); assay: BSK_BE3C_EGFR: BioMAP Diversity Plus: BE3C Assay for Epidermal growth factor receptor (EGFR) Biomarker Activity (AID 2284281); conditions: primary human bronchial epithelial cells
Summary of the method: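 Compound is added to human bronchial epithelial cells, cells incubate 24 h, then EGFR is detected by ELISA. Values reflect positive-direction fitting relative to DMSO.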

[8] = read-out: Matrix Metallopeptidase 9 (MMP9), MMP9 (gene 4318); assay: BSK_BE3C_MMP9: BioMAP Diversity Plus: BE3C Assay for Matrix Metallopeptidase 9 (MMP9) Biomarker Activity (AID 2284283); conditions: primary human bronchial epithelial cells
Summary of the method: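 Human primary bronchial epithelial cells in the BE3C system were dosed with compound for 24 h. MMP-9 was measured by ELISA, and the positive-direction response was fitted relative to DMSO as baseline. Parallel SRB staining gauged cytotoxicity.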

[9] = read-out: Plasminogen activator inhibitor-1 (PAI1), SERPINE1 (gene 5054); assay: BSK_CASM3C_PAI1: BioMAP Diversity Plus: CASM3C Assay for Plasminogen activator inhibitor-1 (PAI1) Biomarker Activity (AID 2284284); conditions: primary human coronary artery smooth muscle cells;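 further: PAI-1 protein level measured by ELISA 24 h after dosing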
[10] = read-out: Monocyte Chemoattractant Protein-1 (MCP1), CCL2 (gene 6347); assay: BSK_hDFCGF_MCP1: BioMAP Diversity Plus: hDFCGF Assay for Monocyte Chemoattractant Protein-1 (MCP1) Biomarker Activity (AID 2284285); conditions: primary human foreskin fibroblasts
Summary of the method: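 Human foreskin fibroblasts (hDFCGF system) were exposed to compound and secreted MCP-1 was measured by ELISA after 24 hours. Activity was fitted relative to DMSO. Cytotoxicity was checked by SRB total-protein staining in parallel cultures.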

[11] = read-out: Intercellular Adhesion Molecule 1 (ICAM1), ICAM1 (gene 3383); assay: BSK_hDFCGF_ICAM1: BioMAP Diversity Plus: hDFCGF Assay for Intercellular Adhesion Molecule 1 (ICAM1) Biomarker Activity (AID 2284287); conditions: primary human foreskin fibroblasts
Summary of the method: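 Primary human foreskin fibroblasts (hDFCGF system) dosed with chemical; ICAM-1 quantified by ELISA at 24 h relative to DMSO. Parallel SRB total-protein staining to assess overt cytotoxicity.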

[12] = read-out: TIMP metallopeptidase inhibitor 2 (TIMP2), TIMP2 (gene 7077); assay: BSK_hDFCGF_TIMP2: BioMAP Diversity Plus: hDFCGF Assay for TIMP metallopeptidase inhibitor 2 (TIMP2) Biomarker Activity (AID 2284289); conditions: primary human foreskin fibroblasts
Summary of the method: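 Primary human foreskin fibroblasts in the hDFCGF system, dosed for 24 h; TIMP-2 level measured by ELISA, fitted in the positive direction against DMSO; cytotoxicity checked in parallel by sulforhodamine B total protein staining.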

[13] = read-out: Thrombomodulin, THBD (gene 7056); assay: BSK_LPS_Thrombomodulin: BioMAP Diversity Plus: LPS Assay for Thrombomodulin Biomarker Activity (AID 2284296); conditions: primary human HUVEC with PBMC
Summary of the method: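 Human umbilical vein endothelial cells co-cultured with PBMC and stimulated with LPS; cell-surface thrombomodulin measured by ELISA 24 hours after compound. Gain or loss versus DMSO; cytotoxicity checked by SRB staining in parallel cultures.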

CD69, CD69 (gene 969) = assay: BSK_LPS_CD69: BioMAP Diversity Plus: LPS Assay for CD69 Biomarker Activity (AID 2284303); conditions: primary human HUVEC with PBMC
Summary of the method: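 Human umbilical vein endothelial cells co-cultured with PBMC under LPS stimulation, chemical exposure 24 h; cell-surface CD69 measured by ELISA and fitted in the positive direction versus DMSO.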

[14] = biological target: Estrogen receptor (Homo sapiens) + Estrogen receptor beta (Homo sapiens) (UniProt P03372+Q92731); assay: OT_ER_ERaERb_1440: Odyssey Thera (OT) 24-hour HEK293T Protein-Complementation Assay for Estrogen Receptor-alpha/-beta Homodimer (AID 2283356; active means hit-call score of the fitted dose curve at least 0.9, where 1 is the maximum;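 further: heteromer of ER alpha and ER beta binding domains; hits raise reporter fluorescence and both agonists and antagonists give an increase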)
Summary of the method: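 HEK293T cells stably expressing a PCA pair of ERα LBD (aa 310-547) and ERβ LBD (aa 263-489) were dosed for 24 h. Fluorescence intensity increase versus DMSO vehicle was fitted as gain-of-signal.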

[15] = biological target: Estrogen receptor (Homo sapiens) (UniProt P03372); assay: OT_ERa_GFPERaERE_0480: Odyssey Thera (OT) 8-hour HeLa Transcription Induction Assay for Estrogen Receptor (AID 2283381)
Summary of the method: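 Cells (HeLa) receive compound; after 8 h, reporter fluorescence is imaged and quantified by high-content analysis. Gain-of-signal relative to DMSO gives the endpoint.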

[16] = biological target: Estrogen receptor (Homo sapiens) (UniProt P03372); assay: OT_ERa_GFPERaERE_0120: Odyssey Thera (OT) 2-hour HeLa Transcription Induction Assay for Estrogen Receptor (AID 2283382; active means hit-call score of the fitted dose curve at least 0.9, where 1 is the maximum)
Summary of the method: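 Measures ESR1 pathway reporter gain-of-signal in HeLa cells after a 2-hour treatment, detected as fluorescent protein induction by microscopy, DMSO as baseline.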

Measured: AC50

Sequence of Estrogen receptor (Homo sapiens) (P03372 whole entry, looked up): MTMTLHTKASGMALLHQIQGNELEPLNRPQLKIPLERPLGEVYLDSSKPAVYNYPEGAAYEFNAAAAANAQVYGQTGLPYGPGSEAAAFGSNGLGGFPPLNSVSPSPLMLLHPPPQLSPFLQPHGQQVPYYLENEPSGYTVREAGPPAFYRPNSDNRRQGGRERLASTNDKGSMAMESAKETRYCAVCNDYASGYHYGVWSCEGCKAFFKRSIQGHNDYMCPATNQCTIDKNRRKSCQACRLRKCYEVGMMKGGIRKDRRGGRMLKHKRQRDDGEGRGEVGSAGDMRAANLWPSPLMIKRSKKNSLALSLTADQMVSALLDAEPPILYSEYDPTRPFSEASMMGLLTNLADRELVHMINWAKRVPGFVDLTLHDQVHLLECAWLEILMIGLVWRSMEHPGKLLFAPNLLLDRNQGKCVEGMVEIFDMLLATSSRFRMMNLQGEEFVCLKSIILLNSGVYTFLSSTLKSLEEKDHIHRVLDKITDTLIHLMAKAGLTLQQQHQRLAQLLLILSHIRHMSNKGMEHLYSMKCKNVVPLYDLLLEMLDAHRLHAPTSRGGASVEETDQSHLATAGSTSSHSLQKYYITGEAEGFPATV
Sequence of Estrogen receptor (Homo sapiens) + Estrogen receptor beta (Homo sapiens) (P03372 whole entry, looked up, the tested form may be a part): as the sequence (P03372 whole entry, looked up) above
Sequence of Estrogen receptor (Homo sapiens) + Estrogen receptor beta (Homo sapiens) (Q92731 whole entry, looked up, the tested form may be a part): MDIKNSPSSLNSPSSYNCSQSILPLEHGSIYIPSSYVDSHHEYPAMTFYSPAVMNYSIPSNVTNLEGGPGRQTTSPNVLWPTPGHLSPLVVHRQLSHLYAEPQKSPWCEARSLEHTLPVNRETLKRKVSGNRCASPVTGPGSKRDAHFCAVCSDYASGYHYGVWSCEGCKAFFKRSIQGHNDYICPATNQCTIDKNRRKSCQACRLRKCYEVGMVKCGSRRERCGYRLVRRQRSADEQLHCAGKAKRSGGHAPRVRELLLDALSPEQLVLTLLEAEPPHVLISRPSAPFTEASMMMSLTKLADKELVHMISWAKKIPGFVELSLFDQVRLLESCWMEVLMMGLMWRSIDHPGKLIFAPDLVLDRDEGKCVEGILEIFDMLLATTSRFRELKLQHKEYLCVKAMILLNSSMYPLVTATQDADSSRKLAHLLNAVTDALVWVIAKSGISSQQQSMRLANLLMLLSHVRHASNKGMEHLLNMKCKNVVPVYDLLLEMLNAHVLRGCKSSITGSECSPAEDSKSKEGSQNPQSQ

C=CC(=O)OCC(CC)CCCC (stereo not drawn)
active: DIO1 (gene 1733) 19.4 µM | DIO2 (gene 1734) 23.8 µM | DIO3 (gene 1735) 47 µM

O=[N+]([O-])O
inactive: [1] | [2] | [3] | [4] | [5] | [6] | [7] | [8] | [9] | [10] | [11] | [12] | [13] | CD69, CD69 (gene 969)

COc1ccc(CO)cc1
inactive: [1] | [2] | [3] | [4] | [5] | [6] | [7] | [8] | [9] | [10] | [11] | [12] | [13] | CD69, CD69 (gene 969)

Oc1ccc(C2(c3ccc(O)cc3)c3ccccc3-c3ccccc32)cc1
inactive: [7]
active: [1] 7.47 µM and 7.4 µM | [2] 1.8 µM and 1.21 µM | [3] 5.43 µM | [4] 7.57 µM and 7.24 µM | [5] 5.43 µM and 5.42 µM | [6] 6.88 µM and 5.35 µM | [8] 383 nM and 5.33 µM | [9] 20 µM | [10] 3.59 µM and 2.48 µM | [11] 3.15 µM and 2.69 µM | [12] 1.41 µM and 1.34 µM | [13] 5.13 µM and 5.21 µM | CD69, CD69 (gene 969) 14.3 µM and 13.1 µM

CCCCCCCCCCCCCCCC[N+](C)(C)C
active: DIO1 (gene 1733) 13.5 µM | DIO2 (gene 1734) 19.8 µM | DIO3 (gene 1735) 1.56 µM

O=CNC(N1CCN(C(NC=O)C(Cl)(Cl)Cl)CC1)C(Cl)(Cl)Cl (stereo not drawn)
inactive: [14] | [15] | [16]

c1ccc(P(c2ccccc2)c2ccccc2)cc1
active: [14] 64.4 µM | [15] 84.1 µM | [16] 17 µM

CC(C)(c1cc(Cl)c(O)c(Cl)c1)c1cc(Cl)c(O)c(Cl)c1
active: DIO1 (gene 1733) 73.9 µM | DIO2 (gene 1734) 94.3 µM | DIO3 (gene 1735) 41.8 µM

c1ccc2c(c1)CCCC2
inactive: [14] | [15] | [16]

Cc1cc(C)c(C2=C(OC(=O)CC(C)(C)C)C3(CCCC3)OC2=O)c(C)c1
inactive: [14] | [15] | [16]
